The values below come from PubChem BioAssay (Tox21).

SMILES strings stand for the structures. Several values for one entry are separate records, joined by “and”; a condition that tells them apart may be missing. Equal entries are not always repeated. Results filed as inconclusive are left out. Activity calls are given as the source filed them. Calls come from the whole dose curve; as a rule, active = well fitted activation curve with a large enough effect in the repeat runs; inconclusive = weak or mixed curves; inactive = no such curve, though single readings can be large or run the other way.
% is set by controls: 0 for no effect and ±100 for the full control effect; potency is the fitted concentration of half-maximal effect.

Sequence of Nuclear receptor subfamily 1 group I member 3 (Homo sapiens) (Q14994 whole entry, looked up): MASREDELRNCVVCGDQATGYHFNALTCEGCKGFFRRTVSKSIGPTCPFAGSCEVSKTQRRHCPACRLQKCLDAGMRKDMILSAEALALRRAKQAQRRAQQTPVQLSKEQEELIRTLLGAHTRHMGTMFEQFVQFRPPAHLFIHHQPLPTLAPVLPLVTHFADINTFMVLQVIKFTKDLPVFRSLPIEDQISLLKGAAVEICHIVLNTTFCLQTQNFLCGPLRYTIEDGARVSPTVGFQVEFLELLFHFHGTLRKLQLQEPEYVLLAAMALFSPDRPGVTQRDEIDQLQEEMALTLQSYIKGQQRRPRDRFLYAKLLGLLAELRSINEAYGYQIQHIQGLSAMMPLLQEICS

The target in this experiment is Nuclear receptor subfamily 1 group I member 3 (Homo sapiens) (UniProt Q14994). The experiment can be described thus: qHTS assay to identify small molecule agonists of the constitutive androstane receptor (CAR) signaling pathway (AID 1224839).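 For activation: HepG2 cells stably carrying human CAR and a CYP2B6 luciferase reporter.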 Note: nearly all actives have a fitted effect of over 15% in size. The conditions noted are these: HepG2 hCAR CYP2B6-luciferase, agonist mode, 24 h; series mostly up to 92.4 µM; activation: at the top concentration. An excerpt:
National Center for Advancing Translational Sciences [NCATS] NIH Chemical Genomics Center [NCGC] U.S. Environmental Protection Agency [EPA] National Institutes of Environmental Health Sciences [NIEHS] National Toxicology Program [NTP] Assay overview: The constitutive androstane receptor (CAR) is a nuclear receptor which regulates multiple drug metabolizing enzymes (DMEs) and transporters. Activating CAR will generally increase the transcription and subsequent translation of CYP2B6 and CYP3A4. These two DMEs represent about 50% of the drug metabolizing potential in the body. […] Recently, there have also been studies performed indicating CARs role in energy metabolism and cancer therapy. Therefore, inducing CARs activity could have a potential effect on diabetes and cancer. Identifying environmental toxins and compounds which modulate CAR, through the use of the Tox21 10K compound collection, will be an important step in determining the toxicity and potential therapeutic effects these factors will have on the human body.
Assay Protocol Summary: A double-stable (hCAR and CYP2B6-2.2kb) transfected cell line, derived from human hepatoma (HepG2) cells, was utilized for the duration of the quantitative high-throughput screens. The HepG2-CYP2B6-hCAR cells suspended in DMEM culture medium supplemented with 10% FBS, 5 ug/mL blasticidin, 0.5 mg/mL geneticin, 100 U/mL penicillin and 100 ug/mL streptomycin were dispensed at 2500 cells/4 uL/well in 1536-well white solid bottom plates using a Multidrop Combi. After the assay plates were incubated at 37 C/5% CO2 for 4 hrs, 23 nL of compounds at 15 concentrations (from 5-48 columns) or positive control (from 1 to 4 columns) were transferred to the assay plates using a Pintool station. One uL of PK11195, was added using a Flying Reagent Dispenser to generate a final concentration of 0.75 uM PK11195 inside each well. After a 24 hr incubation period at 37 C/5% CO2, four uL of ONE-Glo reagent was added into the assay plates using a Flying Reagent Dispenser. After a 30 min incubation period at room temperature, the luminescence intensity in the assay plates was measured using a ViewLux plate reader.
(In general: In qHTS, concentration-response curves come from the screen itself.)
Regarding `CCC1(CCC(C)C)C(=O)NC(=O)NC1=O`, the “activation” value was -0.0943% (inactive).
On to `C#C[C@]1(O)CC[C@H]2[C@@H]3CCC4=CC(=O)CCC4=C3C=C[C@@]21CC`, for which the “activation” value was 2.35% [at 42.5 µM] (inactive).
In the case of `CC(C)(c1ccccc1)c1cc(-n2nc3ccccc3n2)c(O)c(C(C)(C)c2ccccc2)c1`, the “activation” value was 0.979% [at 42.5 µM] (inactive).
Consider `c1ccc2c(c1)-c1cccc3cccc-2c13`, for which the Potency is 34.7 µM (active) and 30.6 µM (active).
Take `O=C([O-])c1ccccn1.O=C([O-])c1ccccn1.O=C([O-])c1ccccn1.[Cr+3]`: the “activation” value was -0.997% (inactive).
The same measure, in the same setting: for `O=C1CC[C@@]2(O)[C@H]3Cc4ccc(O)c5c4[C@@]2(CCN3CC2CC2)[C@H]1O5` the value was 0.2% [at 42.5 µM] (inactive); for `C[C@H](N)[C@H](O)c1ccc(O)c(O)c1`, -1.79% [at 42.5 µM] (inactive).
As for `CCSCc1ccccc1OC(=O)NC`, the Potency is 27.3 µM (active).
For the compound `N#CC1(N=NC2(C#N)CCCCC2)CCCCC1`, the “activation” value is 1.18% (inactive).
With `O=C1c2ccccc2C(=O)N1SC(Cl)(Cl)Cl`, the Potency result is “inactive”.
Turning to `C=CCN1C[C@H](C)N([C@H](c2ccc(C(=O)N(CC)CC)cc2)c2cccc(OC)c2)C[C@H]1C`, the “activation” value is -1.24% [at 42.5 µM] (inactive).
Same read-out and setting: for `ClCc1ccccc1Cl` the value was 0.0446% (inactive); for `CC(C)(C#N)C(C)(C)C#N`, 1.55% (inactive); for `CCOC(=O)C1OC1(C)c1ccccc1` (stereo not given), -0.954% (inactive).
Still for that read-out and setting: for `CCCC1CCCCN1` (stereo not given) the value was 0.0249% [at 42.5 µM] (inactive).
For the compound `CCCCNC(=O)OCC#CI`, the Potency entry was “inactive”.
Take `CC(C)(C)c1ccc(CCOc2ncnc3ccccc23)cc1`: the “activation” value is -2.76% (inactive).
On to `Nc1ccccc1C(=O)OCCc1ccccc1`, for which the Potency was 54.7 µM (active) and 27.3 µM (active).
Turning to `O=CC=O`, the “activation” value was -1% (inactive).
For the compound `FC(Cl)(Cl)C(F)(Cl)Cl`, the “activation” value is -0.232% (inactive).
On the same count and under the same terms, for `CN(C1CCCCC1)C1CCCCC1` the value was 0.104% (inactive); for `CCCCCBr`, 0.886% (inactive).
For `CN(C)c1ccc(N=O)cc1`, the Potency is 4.87 µM (active).
In the case of `CC(C)(C)NCC(O)c1cc(Cl)c(N)c(C(F)(F)F)c1` (stereo not given), the “activation” value is -2.31% [at 42.5 µM] (inactive).
`Nc1cc(Cl)cc(C(=O)O)c1Cl`: the Potency entry was “inactive”.
Take `CCCCCCCCCCCCCCCl`: the “activation” value is -1.4% (inactive).
As for `CC(C)C1(C)N=C(c2ncccc2C(=O)O)NC1=O` (stereo not given), the “activation” value was 2.1% (inactive).
As for `CCCCCCCCCCCC[N+](C)(C)CCOc1ccccc1`, the Potency entry is “inactive”.
For the compound `CCc1cnc(C2=NC(C)(C(C)C)C(=O)N2)c(C(=O)O)c1` (stereo not given), the Potency entry is “inactive”.
Regarding `O=C(O)C(F)(F)C(F)(F)C(F)(F)C(F)(F)C(F)(F)F`, the “activation” value was -2.52% (inactive).
The same measure, in the same setting: for `C=CCc1ccc(OC(=O)Cc2ccccc2)c(OC)c1` the value was 6.87% (inactive).
Same read-out and setting: for `Cc1nnc(-c2ccccc2)c(=O)n1N` the value was 7.82% (inactive).
Same read-out and setting: for `CCCCC(CC)COC(=O)c1c(Br)c(Br)c(Br)c(Br)c1C(=O)OCC(CC)CCCC` (stereo not given) the value was -2.07% [at 42.5 µM] (inactive); for `CC(C)(C)OOC(C)(C)CCC(C)(C)OOC(C)(C)C`, -3.12% (inactive).
Consider `COP(=O)(OC)OC(Br)C(Cl)(Cl)Br` (stereo not given), for which the Potency result was “inactive”.
Turning to `CCOP(=S)(S)OCC`, the “activation” value was 0.701% (inactive).
On to `c1ccc2c(c1)sc1ccccc12`, for which the Potency entry is “inactive”.
On to `O=S(=O)(Cl)Cl`, for which the “activation” value was -1.68% (inactive).
Consider `O=[N+]([O-])/C=C/c1ccccc1`, for which the Potency result is “inactive”.
For `O=C(O)C(Cl)(Cl)Br`, the “activation” value was -0.18% (inactive).
